This is an account of results in PubChem BioAssay (EPA / NIEHS).

Several values for one entry are separate records, joined by “and”; a condition that tells them apart may be missing. Identical values can stand only once. Where a structure was tested more than once in an assay, its records may differ in their call. Activity calls are given as the source filed them. How the source made its calls: active means hit-call score of the fitted dose curve at least 0.9, where 1 is the maximum; inactive means score below 0.9.

What is called AC50 is the concentration giving half of the maximal activity seen.

Holding throughout (conditions): mRNA level, 48 h; actives raise or lower the signal
Read-out in assay [1]: MicroRNA 122 (MIR122), gene 406906
Put plainly: LTEA_HepaRG_MIR122: Life Technologies and Expression Analysis (LTEA) Assay for MicroRNA 122 (MIR122) using HepaRG (AID 2283516). Further: the transcript read is the microRNA miR-122. An outline of the steps:
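Changes in transcript abundance, up or down relative to 0.5% DMSO vehicle, were scored after 48 h chemical treatment of HepaRG cells (maximum 100 uM). Quantification used TaqMan qRT-PCR normalized to housekeeping genes.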

Read-out in assay [2]: matrix metalloproteinase-10 (MMP10), MMP10 (gene 4319)
Put plainly: LTEA_HepaRG_MMP10: Life Technologies and Expression Analysis (LTEA) Assay for matrix metalloproteinase-10 (MMP10) using HepaRG (AID 2283517). In short, it runs like this:
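In differentiated HepaRG cultures kept in 0.5% DMSO, test chemicals act for 48 h over an eight-point range with a top dose of 100 uM. Expression is then quantified by TaqMan RT-PCR against ACTB, GAPDH and POLR2A.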

Read-out in another assay: MYC, MYC (gene 4609)
In words: LTEA_HepaRG_MYC: Life Technologies and Expression Analysis (LTEA) Assay for MYC using HepaRG (AID 2283518). In short, it runs like this:
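Expression changes were scored by TaqMan qRT-PCR with ACTB, GAPDH and POLR2A normalization. Cultures in serum-free induction medium received duplicate 8-point concentration series, highest 100 uM, for 48 h; DMSO (0.5%) served as baseline.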

Read-out in assay [3]: matrix metalloproteinase-3 (MMP3), MMP3 (gene 4314)
Put plainly: LTEA_HepaRG_MMP3: Life Technologies and Expression Analysis (LTEA) Assay for matrix metalloproteinase-3 (MMP3) using HepaRG (AID 2283519). In short, it runs like this: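 Human liver HepaRG cultures received chemicals (top concentration 100 uM, 0.5% DMSO) for 48 h in duplicate. MMP3 mRNA induction or loss was then assessed via TaqMan qRT-PCR with housekeeping-gene normalisation.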

Read-out in assay [4]: Paternally Expressed 10 (PEG10), PEG10 (gene 23089)
In words: LTEA_HepaRG_PEG10: Life Technologies and Expression Analysis (LTEA) Assay for Paternally Expressed 10 (PEG10) using HepaRG (AID 2283520).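 On AC50: PEG10 transcript by qRT-PCR normalised to ACTB GAPDH and POLR2A.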 An outline of the steps:
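After 48 h exposure of differentiated HepaRG cells (0.5% DMSO vehicle, eight concentrations up to 100 uM, duplicates), PEG10 mRNA was measured by TaqMan qRT-PCR. Values were normalised to endogenous control genes and analysed bidirectionally against vehicle.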

Read-out in assay [5]: Nuclear factor NF-kappa-B p105 subunit (Homo sapiens) (UniProt P19838)
Put plainly: LTEA_HepaRG_NFKB1: Life Technologies and Expression Analysis (LTEA) Assay for Nuclear Factor Kappa B Subunit 1 (NFKB1) using HepaRG (AID 2283521).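 On outcome: differentiated human HepaRG liver cells in serum-free induction medium; TaqMan qRT-PCR transcript normalised to ACTB GAPDH and POLR2A housekeeping genes.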 On the procedure:
LTEA_HepaRG is a cell based, multiplexed-readout assay that uses HepaRG, a human liver cell line, with measurements taken at 48 hours after chemical dosing on a 96-well plate.LTEA_HepaRG_NFKB1 is one of 102 assay component(s) measured in the LTEA HepaRG cell culture assay. It is a marker of Cell proliferation, survival, death.Data from the assay component LTEA_HepaRG_NFKB1 was analyzed into 1 endpoint. This assay endpoint, LTEA_HepaRG_NFKB1, was analyzed with bidirectional fitting relative to DMSO as the negative control and baseline of activity. Using a type of inducible reporter, measures of mRNA induction for gain or loss-of-signal activity can be used to understand regulation of transcription factor activity. To generalize the intended target to other relatable targets, this assay endpoint is annotated to the dna binding intended target family, where the subfamily is NF-kappa B.
A total of 1060 chemcials from the ToxCast library were tested in eight-point concentration-response experiments. Cell culture and cytotoxicity assays were conducted at Thermo Fisher Scientific's Custom Services facility (Madison, WI). A single lot of human HepaRG cells (Thermo Fisher Scientific, Frederick, MD) was used for the cell culture experiments. 96-well format collagen type I coated plates of human HepaRG cells were prepared using established methods. Briefly, cryopreserved HepaRG cells were thawed, plated at a density of approximately 100,000 cells/well in HepaRG Thaw, Plate, and General Purpose media (HPRG770, Thermo Fisher Scientific), and incubated for 48 hours. 0.5% DMSO was selected as vehicle control to balance the requisite need of DMSO in HepaRG cultures to maintain differentiation (for example, baseline metabolism, proportions of hepatocytes vs. cholangiocytes), while enabling further hepatic receptor pathway activation (for example, PXR and CAR) in response to chemical exposure. 48 hours after plating, the culture medium was replaced with HepaRG Serum-Free Incudtion Media. Cells were exposed to each test chemical in duplicate and maintained in CO2 incubators for another 48 hours. Chemical plates were thawed to room temperature and 200x concentrations of treatment groups were prepared. 8-point conentration-reponse curves were made with the highest exposure at 100 uM, followed by half-log dilutions, all in 0.5% DMSO. Each test plate contained variouse controls, induction positive controls (1mM phenobarbital), cytotoxicity positive controls ([…] aflatoxin B1), vehicle controls (0.5% DMSO), and total lysis controls (0.5% DMSO). Cell morphology images were taken using an Essen IncuCyte FLR automated microscope, with six 96-well plates imaged in about 24 minutes. Images were captured and exported and JPEG files. Spent culture media was transfered to black-well plates for the LDH assay, and remaining media was sorted at -80 C for later use. Cells were treated with RLT buffer and frozen until shipped for gene expression analysis. Total RNA was isolated from the cell suspension in 75 uL of Buffer RLT (Qiagen, Germantown, MD 20874) by Quintiles/Expression Analysis (Durham, NC) using a custom isolation procedure. Total RNA from each plate well was transferred to a preamplification plate. Fluidigm's 96.96 Dynamic ArrayTM (Fluidigm, Amsterdam, the Netherlands) technology was used for gene expression analyses by quantitative reverse transcription polymerase chain reaction (qRT-PCR, performed by Quintiles/Expression Analysis, Durham, NC)89. Standard TaqManTM Assays (Applied Biosystems/ThermoFisher Scientific, Foster City, CA) were used to assess the expression of 93 genes selected based on their selectivity and sensitivity to important hepatic receptors known to be modulated by environmental chemicals; importance in human hepatocyte functionality; and hepatotoxicity. […]

Read-out in assay [6]: Protein phosphatase 2A (PPP2R4), PTPA (gene 5524)
In words: LTEA_HepaRG_PPP2R4: Life Technologies and Expression Analysis (LTEA) Assay for Protein phosphatase 2A (PPP2R4) using HepaRG (AID 2283522). An outline of the steps:
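Using HepaRG cultures maintained in 0.5% DMSO, chemicals are tested 48 h at up to 100 uM in duplicate. Induction or suppression of PPP2R4 mRNA, measured by qRT-PCR, is fitted bidirectionally against the vehicle baseline.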

Read-out in assay [7]: Phosphatase and tensin (PTEN), PTEN (gene 5728)
Put plainly: LTEA_HepaRG_PTEN: Life Technologies and Expression Analysis (LTEA) Assay for Phosphatase and tensin (PTEN) using HepaRG (AID 2283523). In short, it runs like this: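 Expression of PTEN is quantified in the human liver line HepaRG following two days of dosing (top concentration 100 uM, half-log dilutions, 0.5% DMSO). Values derive from bidirectional curve fitting relative to DMSO controls.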

Read-out in assay [8]: solute carrier (SLC22A1), SLC22A1 (gene 6580)
Put plainly: LTEA_HepaRG_SLC22A1: Life Technologies and Expression Analysis (LTEA) Assay for solute carrier (SLC22A1) using HepaRG (AID 2283524).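 On AC50: differentiated human HepaRG liver cells in serum-free induction medium; TaqMan qRT-PCR normalized to ACTB GAPDH and POLR2A housekeeping genes.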 In short, it runs like this:
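Transcript induction or suppression of SLC22A1 in human HepaRG cultures is scored after 48 h chemical treatment, with DMSO (0.5%) as baseline for bidirectional fitting. Concentrations span eight half-log points topping at 100 uM.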

Read-out in assay [9]: Pyruvate Dehydrogenase Kinase 4 (PDK4), PDK4 (gene 5166)
In words: LTEA_HepaRG_PDK4: Life Technologies and Expression Analysis (LTEA) Assay for Pyruvate Dehydrogenase Kinase 4 (PDK4) using HepaRG (AID 2283525). An outline of the steps:
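Eight-point, half-log concentration series (max 100 uM, 0.5% DMSO) applied to differentiated HepaRG cells for 48 h in duplicate. Endpoint: PDK4 mRNA induction or repression by qRT-PCR against DMSO baseline.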

Nuclear factor NF-kappa-B p105 subunit (Homo sapiens), sequence (P19838 whole entry, looked up): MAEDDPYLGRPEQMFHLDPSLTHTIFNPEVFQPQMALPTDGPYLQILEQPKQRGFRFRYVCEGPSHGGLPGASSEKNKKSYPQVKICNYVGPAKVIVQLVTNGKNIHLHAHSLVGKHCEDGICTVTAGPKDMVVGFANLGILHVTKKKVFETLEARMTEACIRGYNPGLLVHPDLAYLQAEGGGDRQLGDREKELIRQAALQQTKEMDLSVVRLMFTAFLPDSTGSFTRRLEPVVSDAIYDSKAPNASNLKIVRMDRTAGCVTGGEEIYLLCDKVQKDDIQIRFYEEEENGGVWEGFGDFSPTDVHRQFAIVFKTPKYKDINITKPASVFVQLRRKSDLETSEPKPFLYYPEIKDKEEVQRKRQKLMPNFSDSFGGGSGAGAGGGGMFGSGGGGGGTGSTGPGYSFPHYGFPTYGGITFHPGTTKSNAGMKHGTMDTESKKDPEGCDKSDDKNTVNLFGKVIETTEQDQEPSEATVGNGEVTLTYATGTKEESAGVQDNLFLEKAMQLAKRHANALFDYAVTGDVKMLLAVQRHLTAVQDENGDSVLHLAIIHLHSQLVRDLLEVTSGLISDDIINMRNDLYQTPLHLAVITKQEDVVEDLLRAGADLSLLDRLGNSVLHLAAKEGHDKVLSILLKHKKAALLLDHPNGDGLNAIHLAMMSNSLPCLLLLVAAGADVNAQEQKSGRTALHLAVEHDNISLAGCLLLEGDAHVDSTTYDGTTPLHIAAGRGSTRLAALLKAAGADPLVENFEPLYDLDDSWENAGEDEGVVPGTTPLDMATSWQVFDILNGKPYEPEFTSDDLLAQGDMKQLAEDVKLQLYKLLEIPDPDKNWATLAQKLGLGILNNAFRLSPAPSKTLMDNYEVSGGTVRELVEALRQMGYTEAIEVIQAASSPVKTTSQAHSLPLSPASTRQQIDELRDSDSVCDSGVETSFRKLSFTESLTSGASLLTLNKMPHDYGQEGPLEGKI

Consider `CCCCOCCOCCO`, for which the outcome in [1] is “inactive”; in [2], “inactive”; with MYC, MYC (gene 4609), “inactive”; in [3] it was “inactive”; in assay [4], “inactive”; in [5], “inactive”. Further, the compound was called inactive in assay [6], in [7], in assay [8] and in assay [9].

As to `C=C(C)C(N)=O`, the outcome was “inactive” in [1]; “inactive” in assay [2]; “inactive” with MYC, MYC (gene 4609); “inactive” in assay [3]; “inactive” in [4]; “inactive” in assay [5]. Also, the result in assay [6], in assay [7], in assay [8] and in assay [9] was inactive.

Turning to `C#C[C@]1(O)CC[C@H]2[C@@H]3CCc4cc(O)ccc4[C@H]3CC[C@@]21C`, the outcome in assay [1] is “inactive”; in [2], “inactive”; in the assay with MYC, MYC (gene 4609), “inactive”; in assay [3] it was “inactive”; in assay [4], “inactive”; in [5] it was “inactive”. The result in [6], in [7] and in [9] was inactive.

In the case of `CC/C(=C(\c1ccccc1)c1ccc(OCCN(C)C)cc1)c1ccccc1`, the outcome is “inactive” in [1]; “inactive” with MYC, MYC (gene 4609); “inactive” in [5]; “inactive” in assay [6]; “inactive” in assay [7]; “inactive” in assay [9]. For the same compound, the AC50 was 75 µM (active) and 50 µM (active) in assay [2]; 85.6 µM (active) in the assay with MYC, MYC (gene 4609); 86.1 µM (active) and 92.9 µM (active) in [3]; 53.8 µM (active) and 94 µM (active) in assay [4]; 81.9 µM (active) in assay [5]; 93.3 µM (active) in assay [7]. The AC50 in [8] is 42.3 µM (active) and 15.8 µM (active); in assay [9], 69.2 µM (active).

On to `COC(=O)c1ccc(C(=O)OC)cc1`, for which the outcome in assay [1] was “inactive”; in [2] it was “inactive”; with MYC, MYC (gene 4609), “inactive”; in assay [3], “inactive”; in [4], “inactive”; in assay [5], “inactive”. The compound was called inactive in [6], in assay [7], in assay [8] and in [9].

Take `C[C@]12CC[C@@H]3c4ccc(O)cc4CC[C@H]3[C@@H]1CC[C@@H]2O`: the outcome in assay [1] was “inactive”; in [2], “inactive”; in the assay with MYC, MYC (gene 4609), “inactive”; in assay [3] it was “inactive”; in assay [6], “inactive”; in assay [7], “inactive”. In [9], the outcome was inactive. For the same compound, the results for the AC50 in assay [4] and in assay [8] were 10.6 µM (active) and 50 µM (active), respectively.

For `O=C(c1ccc(OCCN2CCCCC2)cc1)c1c(-c2ccc(O)cc2)sc2cc(O)ccc12`, the outcome in [1] is “inactive”; with MYC, MYC (gene 4609) it was “inactive”; in [3] it was “inactive”; in assay [5] it was “inactive”. The AC50 in assay [2] was 78.7 µM (active); in assay [4], 65.9 µM (active); in assay [6], 50 µM (active); in [7], 77.9 µM (active); in assay [8], 80 µM (active); in assay [9], 50 µM (active).
